Laboratory results taken from PubChem BioAssay (Tox21).
Results filed as inconclusive are left out. A call without a number means that no potency is given here. Calls of active or inactive are those of the source. Calls follow the shape of the dose curve; as a rule, active = well fitted curve in the direction sought with a large enough effect in the repeat runs; inconclusive = weak or mixed curves; inactive = no such curve, though single readings can be large; an effect the other way counts as inactive or inconclusive.

Assay: qHTS assay to identify small molecule HDAC inhibitors (AID 1259364); also: top concentration of the series differs between compounds; nearly all actives have a fitted effect of over 45% in size
Conditions: HCT-116 HDAC-Glo I/II luminescence, 2 h; series mostly up to 92.4 µM
In short: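 Luminescence from a cell-permeant luminogenic class I/II HDAC substrate reports endogenous deacetylase activity in intact HCT-116 cells treated with compounds for 2 h.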
In the case of `CCOC=C(C(=O)OCC)C(=O)OCC`, the Potency was “inactive”.
In the case of `O=C1CCC(=O)N1`, the Potency was “inactive”.
With `CCc1cccc(C)c1N(C(=O)CS(=O)(=O)O)C(C)COC` (stereo not given) the Potency was “inactive”.
With `O=[N+]([O-])c1ccc(CO)cc1` the Potency was “inactive”.
In the case of `CN[C@H]1CC[C@@H](c2ccc(Cl)c(Cl)c2)c2ccc(S(N)(=O)=O)cc21`, the Potency was “inactive”.
In the case of `C=CC(=O)OCCOC1C2CCC1C1CC=CC12` (stereo not given), the activity change, negative = inhibition was 5.48% [at 19 µM] (inactive).
In the case of `Cc1ccc2sc3cccc(C)c3c2c1`, the Potency was “inactive”.
With `Cc1cc(C)c(O)c(C(C)(C)C)c1` the Potency was “inactive”.
In the case of `CCN(CC)c1ccc(C=O)cc1`, the Potency was “inactive”.
With `O=C1CCCCCCCCCCCCCC1` the Potency was “inactive”.
For `Cc1ccc(C=O)cc1`, the Potency was “inactive”.
For `SC1CCCCC1`, the Potency was “inactive”.
For `CC(C)C(=O)C(C)C`, the Potency was “inactive”.
In the case of `CCc1cccc(CC)c1`, the Potency was “inactive”.
In the case of `Clc1ccc2c(Cl)ccnc2c1`, the Potency was “inactive”.
In the case of `CCC1(C)C(=O)N(Cl)C(=O)N1Cl` (stereo not given), the Potency was “inactive”.
With `CSc1ccc(O)cc1C` the Potency was “inactive”.
In the case of `Nc1ccc(F)c([N+](=O)[O-])c1`, the Potency was “inactive”.
For `O=c1[nH]cccc1O`, the Potency was “inactive”.
For `C/C=C/C(=O)OCC(C)C`, the Potency was “inactive”.
With `CCOC(=O)OC(=O)OCC` the Potency was “inactive”.
For `CCCCCCCCc1ccc(Nc2ccc(CCCCCCCC)cc2)cc1`, the Potency was “inactive”.
In the case of `Cc1cccc2c1ccc1ccccc12`, the Potency was “inactive”.
With `C=C(C)C1CCC(C)CC1O` (stereo not given) the Potency was “inactive”.
For `C=C1CC[C@H]2O[C@]2(C)CC[C@@H]2[C@@H]1CC2(C)C`, the Potency was “inactive”.
With `NC(=O)C1CO1` (stereo not given) the Potency was “inactive”.
For `Cc1c[nH]c(=O)[nH]c1=O`, the Potency was “inactive”.
For `NCc1ccco1`, the Potency was “inactive”.
With `CCc1c(C)cc(N)c(CC)c1N` the Potency was “inactive”.
For `O=C1OCc2ccccc21`, the Potency was “inactive”.
In the case of `Nc1c(Br)cc([N+](=O)[O-])cc1Br`, the Potency was “inactive”.
For `CC(C=O)c1ccccc1` (stereo not given), the Potency was “inactive”.
In the case of `CCOC(=O)[C@H](O)[C@@H](O)C(=O)OCC`, the Potency was “inactive”.
For `CSc1nnc(C(C)(C)C)c(=O)[nH]1`, the Potency was “inactive”.
In the case of `CCc1cccc(C)c1N(C(=O)C(=O)O)C(C)COC` (stereo not given), the Potency was “inactive”.
For `Cc1ccc2n[nH]nc2c1`, the Potency was “inactive”.
In the case of `CCCC(C)C=O` (stereo not given), the Potency was “inactive”.
In the case of `C/C(=C\c1ccc(C(=O)O)cc1)c1ccc2c(c1)C(C)(C)CCC2(C)C`, the Potency was “inactive”.
With `O=C(NCc1ncc(C(F)(F)F)cc1Cl)c1c(Cl)cccc1Cl` the Potency was “inactive”.
In the case of `C=CC(C)(C)O`, the Potency was “inactive”.

Assay: qHTS assay to identify small molecule HDAC inhibitors - cell viability counter screen (AID 1259365); also: nearly all actives have a fitted effect of over 50% in size
Conditions: HCT-116 viability, CellTiter-Glo ATP luminescence, 2 h; series mostly up to 92.4 µM
In short: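 Measured quantity is CellTiter-Glo luminescence from wild-type HCT-116 cells after compound incubation of 2hr at 37C, 5% CO2; reagent developed 30min at room temperature.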
In the case of `CCOC=C(C(=O)OCC)C(=O)OCC`, the Potency was “inactive”.
With `O=C1CCC(=O)N1` the Potency was “inactive”.
With `CCc1cccc(C)c1N(C(=O)CS(=O)(=O)O)C(C)COC` (stereo not given) the Potency was “inactive”.
In the case of `O=[N+]([O-])c1ccc(CO)cc1`, the Potency was “inactive”.
With `CN[C@H]1CC[C@@H](c2ccc(Cl)c(Cl)c2)c2ccc(S(N)(=O)=O)cc21` the Potency was “inactive”.
In the case of `C=CC(=O)OCCOC1C2CCC1C1CC=CC12` (stereo not given), the activity change, negative = cytotoxicity was 3.58% [at 19 µM] (inactive).
With `Cc1ccc2sc3cccc(C)c3c2c1` the Potency was “inactive”.
With `Cc1cc(C)c(O)c(C(C)(C)C)c1` the Potency was “inactive”.
For `CCN(CC)c1ccc(C=O)cc1`, the Potency was “inactive”.
For `O=C1CCCCCCCCCCCCCC1`, the Potency was “inactive”.
For `Cc1ccc(C=O)cc1`, the Potency was “inactive”.
With `SC1CCCCC1` the Potency was “inactive”.
With `CC(C)C(=O)C(C)C` the Potency was “inactive”.
For `CCc1cccc(CC)c1`, the Potency was “inactive”.
With `Clc1ccc2c(Cl)ccnc2c1` the Potency was “inactive”.
In the case of `CCC1(C)C(=O)N(Cl)C(=O)N1Cl` (stereo not given), the Potency was “inactive”.
With `CSc1ccc(O)cc1C` the Potency was “inactive”.
For `Nc1ccc(F)c([N+](=O)[O-])c1`, the Potency was “inactive”.
With `O=c1[nH]cccc1O` the Potency was “inactive”.
In the case of `C/C=C/C(=O)OCC(C)C`, the Potency was “inactive”.
With `CCOC(=O)OC(=O)OCC` the Potency was “inactive”.
With `CCCCCCCCc1ccc(Nc2ccc(CCCCCCCC)cc2)cc1` the Potency was “inactive”.
With `Cc1cccc2c1ccc1ccccc12` the Potency was “inactive”.
In the case of `C=C(C)C1CCC(C)CC1O` (stereo not given), the Potency was “inactive”.
For `C=C1CC[C@H]2O[C@]2(C)CC[C@@H]2[C@@H]1CC2(C)C`, the Potency was “inactive”.
In the case of `NC(=O)C1CO1` (stereo not given), the Potency was “inactive”.
With `Cc1c[nH]c(=O)[nH]c1=O` the Potency was “inactive”.
With `NCc1ccco1` the Potency was “inactive”.
In the case of `CCc1c(C)cc(N)c(CC)c1N`, the Potency was “inactive”.
In the case of `O=C1OCc2ccccc21`, the Potency was “inactive”.
In the case of `Nc1c(Br)cc([N+](=O)[O-])cc1Br`, the Potency was “inactive”.
In the case of `CC(C=O)c1ccccc1` (stereo not given), the Potency was “inactive”.
With `CCOC(=O)[C@H](O)[C@@H](O)C(=O)OCC` the Potency was “inactive”.
With `CSc1nnc(C(C)(C)C)c(=O)[nH]1` the Potency was “inactive”.
With `CCc1cccc(C)c1N(C(=O)C(=O)O)C(C)COC` (stereo not given) the Potency was “inactive”.
For `Cc1ccc2n[nH]nc2c1`, the Potency was “inactive”.
For `CCCC(C)C=O` (stereo not given), the Potency was “inactive”.
In the case of `C/C(=C\c1ccc(C(=O)O)cc1)c1ccc2c(c1)C(C)(C)CCC2(C)C`, the Potency was “inactive”.
In the case of `O=C(NCc1ncc(C(F)(F)F)cc1Cl)c1c(Cl)cccc1Cl`, the Potency was “inactive”.
In the case of `C=CC(C)(C)O`, the Potency was “inactive”.

Assay: qHTS assay to identify small molecule agonists of the sonic hedgehog signaling (Shh) pathway - cell viability counter screen (AID 1259366); also: nearly all actives have a fitted effect of over 50% in size; also: potency is read from the fitted curve at half-maximal effect
Conditions: NIH/3T3 Gli1-Luc viability, CellTiter-Fluor, 24 h; series mostly up to 92.4 µM
In short: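 In quantitative high-throughput format, 3T3 Gli1-Luc cells were exposed to compounds for 24hr and multiplexed for viability using CellTiter-Fluor, incubated 1hr at 37C before the fluorescence read.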
With `CCOC=C(C(=O)OCC)C(=O)OCC` the Potency was “inactive”.
In the case of `O=C1CCC(=O)N1`, the Potency was “inactive”.
In the case of `CCc1cccc(C)c1N(C(=O)CS(=O)(=O)O)C(C)COC` (stereo not given), the Potency was “inactive”.
In the case of `O=[N+]([O-])c1ccc(CO)cc1`, the Potency was “inactive”.
With `CN[C@H]1CC[C@@H](c2ccc(Cl)c(Cl)c2)c2ccc(S(N)(=O)=O)cc21` the Potency was 30.6 µM (active).
With `C=CC(=O)OCCOC1C2CCC1C1CC=CC12` (stereo not given) the viability change, negative = cytotoxic was 9.3% [at 19 µM] (inactive).
In the case of `Cc1ccc2sc3cccc(C)c3c2c1`, the Potency was “inactive”.
In the case of `Cc1cc(C)c(O)c(C(C)(C)C)c1`, the Potency was “inactive”.
For `CCN(CC)c1ccc(C=O)cc1`, the Potency was “inactive”.
For `O=C1CCCCCCCCCCCCCC1`, the Potency was “inactive”.
With `Cc1ccc(C=O)cc1` the Potency was “inactive”.
With `SC1CCCCC1` the Potency was “inactive”.
With `CC(C)C(=O)C(C)C` the Potency was “inactive”.
In the case of `CCc1cccc(CC)c1`, the Potency was “inactive”.
With `Clc1ccc2c(Cl)ccnc2c1` the Potency was “inactive”.
In the case of `CCC1(C)C(=O)N(Cl)C(=O)N1Cl` (stereo not given), the Potency was “inactive”.
With `CSc1ccc(O)cc1C` the Potency was 43.3 µM (active).
With `Nc1ccc(F)c([N+](=O)[O-])c1` the Potency was “inactive”.
For `O=c1[nH]cccc1O`, the Potency was “inactive”.
In the case of `C/C=C/C(=O)OCC(C)C`, the Potency was “inactive”.
In the case of `CCOC(=O)OC(=O)OCC`, the Potency was “inactive”.
For `CCCCCCCCc1ccc(Nc2ccc(CCCCCCCC)cc2)cc1`, the Potency was “inactive”.
In the case of `Cc1cccc2c1ccc1ccccc12`, the Potency was “inactive”.
For `C=C(C)C1CCC(C)CC1O` (stereo not given), the Potency was “inactive”.
With `C=C1CC[C@H]2O[C@]2(C)CC[C@@H]2[C@@H]1CC2(C)C` the Potency was “inactive”.
In the case of `NC(=O)C1CO1` (stereo not given), the Potency was “inactive”.
In the case of `Cc1c[nH]c(=O)[nH]c1=O`, the Potency was “inactive”.
In the case of `NCc1ccco1`, the Potency was “inactive”.
In the case of `CCc1c(C)cc(N)c(CC)c1N`, the Potency was “inactive”.
With `O=C1OCc2ccccc21` the Potency was “inactive”.
For `Nc1c(Br)cc([N+](=O)[O-])cc1Br`, the Potency was “inactive”.
In the case of `CC(C=O)c1ccccc1` (stereo not given), the Potency was “inactive”.
With `CCOC(=O)[C@H](O)[C@@H](O)C(=O)OCC` the Potency was “inactive”.
With `CSc1nnc(C(C)(C)C)c(=O)[nH]1` the Potency was “inactive”.
In the case of `CCc1cccc(C)c1N(C(=O)C(=O)O)C(C)COC` (stereo not given), the Potency was “inactive”.
In the case of `Cc1ccc2n[nH]nc2c1`, the Potency was “inactive”.
With `CCCC(C)C=O` (stereo not given) the Potency was “inactive”.
In the case of `C/C(=C\c1ccc(C(=O)O)cc1)c1ccc2c(c1)C(C)(C)CCC2(C)C`, the Potency was “inactive”.
For `O=C(NCc1ncc(C(F)(F)F)cc1Cl)c1c(Cl)cccc1Cl`, the Potency was “inactive”.
For `C=CC(C)(C)O`, the Potency was “inactive”.
